SMILES strings stand for the structures. Out of some 48,000 compounds screened, about 13,000 (27%) showed an effect of 50% or more. Some of the results follow.

The subject of this test is Wolbachia pipientis. Briefly: Anti-Wolbachia Cell-Based Screen. It is filed as functional. The arrangement: scale not given: in the data most compounds retested in dose-response had high values. The conditions noted are these: 5 µM.
As for `CCC(OC)C(=O)N1CCc2nc(NC)nc(C(=O)N3CCCC3)c2C1` (stereo not drawn), the “Percent Effect” value amounted to 0.1298%.

`COc1ccccc1CC1CCCN(CCC(N)=O)C1` (stereo not drawn): the “Percent Effect” value was found to be -12.09%.

`O=C(CCNc1ncccn1)NCc1ccc(Br)s1`: the “Percent Effect” value is 9.501%.

For the molecule `CC(C)c1nnc(N2C[C@@H](CN(C)CCO)[C@@H](CO)C2)s1`, the “Percent Effect” value was -2.617%.

On to `CC(C)CCn1nc2ccc(S(=O)(=O)N3CCOCC3)cn2c1=O`, for which the “Percent Effect” value is recorded as 120.3%.

Take `Cc1cc(C)n(CC2CN(Cc3cccc(C(N)=O)c3)CCO2)n1` (stereo not drawn): the “Percent Effect” value is listed as -10.5%.

With `O=C(CN1CCOc2ccc(Cl)cc21)NCc1ncc[nH]1`, the “Percent Effect” value is on record as -5.45%.

As to `Cc1nc(NC(=O)C(C)N2CCN(c3ncccn3)CC2)sc1C` (stereo not drawn), the “Percent Effect” value is on record as -4.452%.

As for `CC(=O)N(Cc1noc(C)n1)C1CCN(Cc2ccccn2)C1` (stereo not drawn), the “Percent Effect” value is 104.4%.

In the case of `NC(=O)CC1CCN(C(=O)c2csc(-c3ccccc3F)n2)CC1`, the “Percent Effect” value came out at -1.67%.

Regarding `O=C(N[C@H]1CN(Cc2ccsc2)[C@@H]2CCCO[C@H]12)C1CC1.O=C(O)C(F)(F)F`, the “Percent Effect” value turned out to be 106.9%.

As for `O=C(NCCn1cccc1)C1CCCOC1` (stereo not drawn), the “Percent Effect” value is recorded as 1.95%.

For `CC(C)c1ncc2c(n1)CN(Cc1cccc(C#N)c1)CC2`, the “Percent Effect” value is listed as -1.681%.

As for `CN(C)c1ccc(NC(=O)NCc2cccs2)cn1`, the “Percent Effect” value worked out at -3.387%.

As to `CCn1cnnc1CNC(=O)N1CCOC(c2ccc(F)cc2)C1` (stereo not drawn), the “Percent Effect” value came out at -19.34%.

On to `O=C(O)CSc1nnc(-c2ccn[nH]2)n1-c1ccccc1Cl`, for which the “Percent Effect” value is given as -20.89%.

In the case of `O=C(Nc1ccc(F)cc1)NC1(CCO)CCOCC1`, the “Percent Effect” value is -10.62%.

With `N#Cc1c(Cl)nsc1N1CCN(CC2CCCCC2)CC1`, the “Percent Effect” value is given as 3.475%.

Turning to `O=C(CS(=O)(=O)c1ccccc1Cl)NC1CCCCNC1=O` (stereo not drawn), the “Percent Effect” value was 7.591%.

For the molecule `CCn1c(CC2CCN(C(=O)c3cc(CC(C)C)on3)CC2)n[nH]c1=O`, the “Percent Effect” value is 3.496%.

Turning to `O=C(CCCn1cncn1)NC1CCc2nccn2C1` (stereo not drawn), the “Percent Effect” value amounted to 92.38%.

On to `COc1cccc(CNC(=O)CC2CSc3nc(C)c(C)c(=O)n32)c1` (stereo not drawn), for which the “Percent Effect” value is listed as 131.7%.

Consider `O[C@@H]1C[C@@H](c2nc(Cc3ccccc3)no2)N(Cc2ncc[nH]2)C1`, for which the “Percent Effect” value is listed as 0.9239%.

In the case of `O=C(c1cccnc1)N1CCC2(CNS(=O)(=O)c3cnccc3O2)C1` (stereo not drawn), the “Percent Effect” value is listed as 123.8%.

Turning to `COc1cnc(C2(O)CCN(C(=O)c3cccnc3)CC2)c(OC)n1`, the “Percent Effect” value is on record as 2.765%.

With `CNc1nc(C2CCCN2C(C)=O)nc2c1CN(CCO)CC2.O=CO` (stereo not drawn), the “Percent Effect” value stood at 123.3%.

With `CCNC(=O)[C@@H]1CCCN1[C@@H](C(=O)NC)c1ccccc1.Cl`, the “Percent Effect” value is 1.454%.

On to `CNc1nc(C)cc(N2CCC(C(=O)O)(n3ccc(C(C)C)n3)CC2)n1`, for which the “Percent Effect” value is reported as -25.68%.

As to `O=C(NC1CC1)c1cc(C2CC2)nc2onc(C3CCNCC3)c12`, the “Percent Effect” value is recorded as 97.57%.

With `COc1ccc(-c2n[nH]cc2CN(C)Cc2nnc(C)o2)c(F)c1`, the “Percent Effect” value was 5.542%.

For the molecule `Cc1cnn(CC(=O)N2CCCN(Cc3cnn(C(C)C)c3)CC2)c1`, the “Percent Effect” value is recorded as 117.3%.

With `O=C(Nc1ccc(F)cc1)C1CNCCN1C(=O)CCO` (stereo not drawn), the “Percent Effect” value is on record as -8.613%.

Regarding `CCCN(Cc1cccnc1)C(=O)C1CCCN(C)C1` (stereo not drawn), the “Percent Effect” value was -0.4884%.

As to `CC(=O)N(Cc1ncc(C)o1)C1CCN(Cc2ccncc2Cl)C1` (stereo not drawn), the “Percent Effect” value is listed as -1.852%.

Regarding `CN(C)S(=O)(=O)N1CC(c2ccnc(Nc3ccccn3)n2)C1`, the “Percent Effect” value came to 81.46%.

With `CCc1nnc(CN(C)c2cc(C)nc3c(C)c(C)nn23)o1`, the “Percent Effect” value is 7.383%.

Consider `O=C(NCc1ccccc1CN1CCOCC1)Nc1nncs1`, for which the “Percent Effect” value was 33.23%.

As for `Cc1cnn(CCCNC(=O)C2CCCCN2Cc2cccnc2)c1` (stereo not drawn), the “Percent Effect” value is 8.943%.

Take `Cc1ccc(N2CCC(NC(C)c3cccs3)CC2)nc1` (stereo not drawn): the “Percent Effect” value was determined as -4.773%.

Regarding `CN(C)CCOCC1CN(C(=O)c2cccn2C)Cc2ccnn2C1.O=C(O)C(F)(F)F.O=C(O)C(F)(F)F` (stereo not drawn), the “Percent Effect” value came out at -5.365%.

`O=C(O)c1cc(N2C[C@H](NC(=O)C3CCOCC3)[C@@H](C3CC3)C2)ccn1`: the “Percent Effect” value came out at -7.348%.

Regarding `CC(=O)N1N=C(c2ccccc2)OC1C(=O)NCCc1cccc(Cl)c1` (stereo not drawn), the “Percent Effect” value is 1.222%.

As for `COc1ccc(CCC(=O)NCc2cc(C)on2)cc1`, the “Percent Effect” value is given as 0.6679%.

Take `Cc1nc(CN2CCC(N(C)Cc3noc(C(C)C)n3)C2)cs1` (stereo not drawn): the “Percent Effect” value is given as 19.33%.

On to `CN(Cc1ccc(F)cc1)C(=O)NCc1nnc2n1CCC2`, for which the “Percent Effect” value stood at 105%.

As for `Cc1noc(C)c1CN(Cc1ccccc1)C(C)C`, the “Percent Effect” value was found to be -1.884%.

For the molecule `CS(=O)(=O)N1CC[C@H]2O[C@@H](C(=O)NCc3ccco3)CC[C@H]21`, the “Percent Effect” value is -0.8352%.

Regarding `CC(C)N1CCC(NC(=O)NC2CCOc3ccc(Br)cc32)CC1` (stereo not drawn), the “Percent Effect” value is on record as 4.745%.

For `O=C(CCc1cc2n(n1)CCCN(Cc1ccccc1F)C2)NC1CC1`, the “Percent Effect” value is 0.7471%.

As for `Cc1cccc(N2CC3(CCN(c4nncs4)C3)CC2=O)c1` (stereo not drawn), the “Percent Effect” value came to 106.3%.

With `Nc1ccc(-c2cc(O)cc(CCC3CCCCN3)c2)cn1` (stereo not drawn), the “Percent Effect” value was determined as -4.594%.

`CSc1ccc(NCC(=O)NCC(=O)N2CCCC2)cc1F`: the “Percent Effect” value is -3.658%.

As for `O=C(c1ccsc1)N1CCc2c(CN3CCCC3)n[nH]c2C1`, the “Percent Effect” value was -0.6462%.

Regarding `O=C(CCNC(=O)c1cccc(OC(F)F)c1)Nc1cccnc1`, the “Percent Effect” value is listed as 104.3%.

In the case of `CCOc1ccccc1CN(CC)Cc1ccc(S(C)(=O)=O)cc1`, the “Percent Effect” value is listed as 14.95%.

Take `Nc1nc2c(c(N3CCC(CN4CCCC4=O)CC3)n1)CCNCC2`: the “Percent Effect” value is -8.42%.

In the case of `O=C(NCc1ccccn1)[C@@]12CCO[C@@H]1CCN(Cc1ccccn1)C2.O=C(O)C(F)(F)F.O=C(O)C(F)(F)F.O=C(O)C(F)(F)F`, the “Percent Effect” value is recorded as 100.7%.

Regarding `CCc1ncc(C(=O)N(CC)CCOC)cn1`, the “Percent Effect” value is on record as -25.3%.

As for `CC(=O)Nc1nc(C(=O)N2CCCCC2Cn2cc(C)cn2)cs1` (stereo not drawn), the “Percent Effect” value is given as 67.59%.

As for `CC(C)N(Cc1ccccn1)C(=O)CN(C)C(=O)c1cccs1`, the “Percent Effect” value worked out at 109.7%.

With `Cn1cc(C2CC(=O)NC23CCN(c2ncc(F)cn2)CC3)cn1` (stereo not drawn), the “Percent Effect” value turned out to be -28.26%.

For `CN(Cc1cnn(C)c1)C(=O)NC1CCN(c2ncccn2)CC1`, the “Percent Effect” value is on record as -3.223%.

As to `COc1ccc(C(=O)NC2CC2)c(OC2CCN(CCCSC)CC2)c1`, the “Percent Effect” value came to -3.444%.

The values above are taken from ChEMBL document CHEMBL3988442, “University of Dundee, Small-Polar-MMV Screening Library” (2021).
